This is an account of results in PubChem BioAssay.

Activity calls are given as the source filed them.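 The calls were made as follows, unless noted: active = inhibition above 20% together with a positive visual image hit; inconclusive = visual image hit but inhibition not above 20%; inactive = no visual image hit.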

Assay [1] is described as follows: inhibitors of TNFa-induced NFkB p65 translocation, primary screen, imaging, HUVEC, MLSMR starter and 10KST1 sets (AID 438).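 Also: compound added about 3h40 before a 20 min TNFalpha stimulation.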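 As to inhibition: signal is the nuclear over cytoplasmic p65 intensity ratio per well.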 Conditions: HUVEC TNFa-induced p65 nuclear translocation; cell count: measured here: nuclei count (cytotoxicity indicator), at 2.08 µM; inhibition: at 2 µM, stronger effect = higher value, 0% TNFa-plus-vehicle, 100% no-TNFa wells.
Assay [2] in a line: inhibitors of mutant huntingtin aggregation, primary screen, imaging, exon1htt(103Q)mCFP cells, high-content imaging (AID 483;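 active = visual image review flags a hit and inhibition of aggregation exceeds 20%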;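 also: compound exposure lasted 3 days before fixation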;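 as to nuclei count: percent of the per-plate median nuclei count of sample wells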). To be noted: exon1htt(103Q)mCFP cell line, aggregate imaging, at 2 µM; inhibition of aggregation: stronger effect = higher value; nuclei count: measured here: cell count, toxicity.
Assay [3] can be described thus: inhibitors of E-selectin induction by TNFa, primary screen, imaging, HUVEC, immunofluorescence, MLSMR starter and 10KST1 sets (AID 487;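 active = visually confirmed hit in the image check and inhibition above 20%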;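 as to inhibition: signal is fraction of cell area covered by stained E-selectin grains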;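 as to nuclei count: 100% = median nuclei count of all wells on the same plate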). Conditions: HUVEC TNFalpha-induced E-selectin immunofluorescence imaging, at 2 µM; inhibition: stronger effect = higher value; nuclei count: measured here: cell number, toxicity.
Assay [4] concerns the target Voltage-gated potassium channel subunit beta-2 (Rattus norvegicus) (UniProt P62483). In words: KvBeta enzyme negative modulators, primary screen, biochemical, NADPH fluorescence (AID 622;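 active = fluorescence slope higher than the sample average by over 3 SD, cut at about -0.22 in these data, passing the limit was not always enough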;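 also: slope of raw intensity against log time taken from 70 to 1610 s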). Conditions: recombinant KvBeta, 4-cyanobenzaldehyde reduction, at 10 µM, stronger effect = higher value.
Assay [5] has the same target. In words: KvBeta positive modulators, primary screen, biochemical, NADPH fluorescence (AID 623;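 active = NADPH fluorescence slope more negative than the mean of all samples by about 3 SD, 99.7% confidence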;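 also: fluorescence intensity change per second fitted from 20 to 320 s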). Conditions: Recombinant KvBeta, NADPH fluorescence decrease slope, 10 min; at 10 µM; stronger effect = lower value.
In assay [6] the target is Muscarinic acetylcholine receptor M4 (Homo sapiens) (UniProt P08173). The assay can be described thus: compounds altering M4/GIRK thallium flux, either direction, primary screen, M4 allosteric agonist project, cell-based, HEK293 M4/GIRK, BTC-AM (AID 625;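 active = fluorescence slope after compound addition differing from the mean of all tested samples at 99.7% confidence, mostly higher but some lower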;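 also: thallium influx through GIRK channels coupled to M4 in HEK293 cells with BTC-AM dye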). To be noted: at 10 µM, actives lie on both sides.
Assay [7] is described as follows: inhibitors of Sendai virus-induced IRF3 signaling, primary screen, TLR/RLR signaling modifier project, cell-based, Sendai virus stimulus, luciferase, 10K MLSCN set (AID 602276;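 active = inhibition at or above 50% at 10 µM; inactive = inhibition below 50%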;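 also: firefly luciferase from ISG56 promoter only with Renilla not read in this screen; 0% = Sendai virus plus DMSO and 100% = medium plus DMSO without virus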). To be noted: HEK293 RL24 IRF3 luciferase reporter, at 10 µM, stronger effect = higher value.
Assay [8] can be described thus: inhibitors of poly I:C-induced TLR3 signaling, primary screen, cell-based, poly I:C stimulus, luciferase, 10K MLSCN set (AID 602277;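 active = inhibition of the reporter signal at or above 50%; inactive = inhibition below 50%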). To be noted: HEK293-TLR3 RL24 IRF3 luciferase reporter, at 10 µM, stronger effect = higher value.
The target of assay [9] is Alpha-2C adrenergic receptor (Homo sapiens) (UniProt P18825). In words: modulators of alpha2C/GIRK thallium flux, primary screen, cell-based, HEK293 alpha2C/GIRK1/2 (AID 624;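 active = fluorescence slope after compound addition differing from the mean of all screened samples at 99.7% confidence, in either direction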;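 also: slope of fluorescence ratio to pre-addition baseline per second over 15 to 24 s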). To be noted: thallium flux BTC fluorescence, at 10 µM, actives lie on both sides.
Assay [10] is described as follows: DUSP6 inhibitors restoring Erk phosphorylation by chemical complementation, primary imaging in DUSP6-transfected HeLa (AID 609;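 active = compounds giving at least 50% inhibition in the cell-based MKP-3 phosphatase rescue imaging test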;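 as to inhibition: phospho-Erk level distribution per well compared with pooled transfected vehicle control wells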). Conditions: HeLa MKP-3 transfected, phospho-Erk imaging KS statistic, at 10 µM, cells stimulated with TPA for 15 min.
The target in assay [11] is Dual specificity protein phosphatase 6 (Homo sapiens) (UniProt Q16828). The assay is described as above. Conditions: HeLa MKP-3 transfected, phospho-Erk imaging KS statistic; at 10 µM; stronger effect = higher value; cells stimulated with TPA for 15 min.
Sequence of Dual specificity protein phosphatase 6 (Homo sapiens) (Q16828 whole entry, looked up): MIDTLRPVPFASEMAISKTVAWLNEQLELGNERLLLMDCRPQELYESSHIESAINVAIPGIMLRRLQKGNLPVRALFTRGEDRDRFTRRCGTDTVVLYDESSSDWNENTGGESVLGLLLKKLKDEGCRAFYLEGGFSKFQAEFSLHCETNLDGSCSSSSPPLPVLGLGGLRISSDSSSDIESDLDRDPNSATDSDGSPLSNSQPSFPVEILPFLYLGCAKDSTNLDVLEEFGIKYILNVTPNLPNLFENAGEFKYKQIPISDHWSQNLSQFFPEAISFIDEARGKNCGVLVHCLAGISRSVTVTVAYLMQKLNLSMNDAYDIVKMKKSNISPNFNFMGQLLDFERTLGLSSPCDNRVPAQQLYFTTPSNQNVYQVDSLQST

Sequence of Voltage-gated potassium channel subunit beta-2 (Rattus norvegicus) (P62483 whole entry, looked up): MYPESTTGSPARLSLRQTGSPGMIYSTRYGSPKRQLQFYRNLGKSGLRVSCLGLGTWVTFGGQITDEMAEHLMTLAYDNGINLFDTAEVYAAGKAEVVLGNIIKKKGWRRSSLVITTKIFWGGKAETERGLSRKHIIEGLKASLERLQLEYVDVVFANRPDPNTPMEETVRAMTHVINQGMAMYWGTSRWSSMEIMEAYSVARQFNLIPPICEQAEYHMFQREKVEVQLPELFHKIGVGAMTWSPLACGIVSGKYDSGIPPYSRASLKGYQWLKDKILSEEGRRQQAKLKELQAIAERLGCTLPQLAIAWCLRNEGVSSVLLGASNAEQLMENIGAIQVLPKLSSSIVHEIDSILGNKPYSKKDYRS
Sequence of Muscarinic acetylcholine receptor M4 (Homo sapiens) (P08173 whole entry, looked up): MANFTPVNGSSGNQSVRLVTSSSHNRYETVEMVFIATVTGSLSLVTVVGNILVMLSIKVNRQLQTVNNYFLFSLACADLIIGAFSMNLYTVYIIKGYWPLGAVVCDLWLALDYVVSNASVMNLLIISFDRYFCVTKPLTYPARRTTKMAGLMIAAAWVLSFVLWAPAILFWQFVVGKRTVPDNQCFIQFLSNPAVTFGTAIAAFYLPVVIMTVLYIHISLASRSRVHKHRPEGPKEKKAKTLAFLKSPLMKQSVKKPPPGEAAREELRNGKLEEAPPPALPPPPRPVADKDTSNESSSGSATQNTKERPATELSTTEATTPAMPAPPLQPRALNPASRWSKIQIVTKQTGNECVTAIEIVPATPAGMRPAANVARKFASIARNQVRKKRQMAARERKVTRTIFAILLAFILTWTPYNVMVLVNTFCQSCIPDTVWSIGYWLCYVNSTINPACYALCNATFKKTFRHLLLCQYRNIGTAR
Sequence of Alpha-2C adrenergic receptor (Homo sapiens) (P18825 whole entry, looked up): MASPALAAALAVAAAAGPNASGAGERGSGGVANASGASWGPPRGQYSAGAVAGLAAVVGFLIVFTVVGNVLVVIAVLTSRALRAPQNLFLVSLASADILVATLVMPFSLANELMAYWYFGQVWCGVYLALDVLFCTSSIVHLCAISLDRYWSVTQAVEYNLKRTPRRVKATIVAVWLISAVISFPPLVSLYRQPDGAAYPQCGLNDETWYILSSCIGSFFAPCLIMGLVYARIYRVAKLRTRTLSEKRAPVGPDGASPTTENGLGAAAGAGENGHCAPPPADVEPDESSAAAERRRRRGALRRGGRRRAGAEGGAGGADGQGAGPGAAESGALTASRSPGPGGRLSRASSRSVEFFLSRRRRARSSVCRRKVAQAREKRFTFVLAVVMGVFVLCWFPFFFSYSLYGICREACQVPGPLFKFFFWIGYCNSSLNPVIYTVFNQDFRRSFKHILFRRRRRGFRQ

`Cc1cc(NC(=O)COc2ncnc3sc(C)c(C)c23)no1`: in [1], the cell count amounted to 418. Moreover, the inhibition in assay [1] was 1.3% (inactive); in [7], 21% (inactive); in assay [8], 21.4% (inactive). In [2], the inhibition of aggregation is -2.1% (inactive). In addition, the nuclei count in assay [2] came to 100%; in assay [3], 153%. Besides, the fluorescence slope in assay [4] was -0.568 (inactive); in [6] it was 0.00692 (inactive). Moreover, the NADPH fluorescence slope in [5] was -2.9e-05 (inactive).
As for `O=C(Nc1ccc(Cl)cc1)C1CC=CCC1C(=O)OCC(F)(F)C(F)F` (stereo not given), the cell count in assay [1] turned out to be 628. Further, the inhibition in [1] was 8.2% (inactive); in assay [3], -17.6% (inactive); in [7] it was 11.2% (inactive); in [8], 3.19% (inactive). The inhibition of aggregation in assay [2] is 31.1% (inactive). Moreover, the nuclei count was determined as 88% in assay [2] and 96.7% in [3]. Further, the fluorescence slope is -0.319 (inactive) in [4] and 0.00812 (inactive) in [6]. The NADPH fluorescence slope in assay [5] is -7e-05 (inactive).
Turning to `CCOC(=O)c1ccc(COC(=O)CCc2nc3ccccc3[nH]c2=O)o1`, the cell count in [1] was 410. Besides, the inhibition in [1] is 10.6% (inactive); in [7], 15.9% (inactive); in assay [8], 18.3% (inactive). For the same compound, the inhibition of aggregation in assay [2] is -18.4% (inactive). For the same compound, the nuclei count turned out to be 108% in assay [2] and 147% in assay [3]. Besides, the fluorescence slope in assay [4] was -0.546 (inactive); in assay [6], 0.00556 (inactive). Besides, the NADPH fluorescence slope in assay [5] was 1.7e-05 (inactive).
For `COc1ccc(OCc2nc(N)nc(Nc3cccc(C)c3C)n2)cc1`, in assay [1], the cell count worked out at 369 and the inhibition is 3.3% (inactive). In [2], the inhibition of aggregation was -10.8% (inactive) and the nuclei count is 102%. Also, the fluorescence slope in assay [4] was -0.446 (inactive). Also, the NADPH fluorescence slope in [5] is -1e-06 (inactive). In addition, the slope in assay [9] is 0.00333 (inactive). In addition, the inhibition in [7] is 4.49% (inactive). The inhibition in [8] is 29% (inactive).
As for `COc1cccc(C(=O)Nc2cnc(NC(=O)c3ccco3)cc2C)c1`, the cell count in [1] came to 463. Further, the inhibition is 12.5% (inactive) in [1], 5.68% (inactive) in assay [7] and -23.5% (inactive) in [8]. Further, the inhibition of aggregation in assay [2] was -2.9% (inactive). Besides, the nuclei count was 98.1% in assay [2] and 119% in assay [3]. Further, the fluorescence slope is -0.567 (inactive) in assay [4] and 0.00623 (inactive) in assay [6]. Moreover, the NADPH fluorescence slope in assay [5] is -5.3e-05 (inactive).
In the case of `O=C(O)CC(C(=O)OCCOc1ccccc1)N1CCOCC1` (stereo not given), in assay [1], the cell count is 504 and the inhibition was 6.4% (inactive). Besides, in [3], the inhibition is -77.1% (inactive) and the nuclei count amounted to 109%.
Consider `O=C1NC(c2ccccc2)(C(F)(F)F)SC2=NCCCN12` (stereo not given), for which, in assay [1], the cell count came to 429. The inhibition in [1] was 4.8% (inactive); in assay [7], -6.22% (inactive); in assay [8] it was -13.6% (inactive). The inhibition of aggregation in assay [2] was 12.3% (inactive). For the same compound, the nuclei count in assay [2] amounted to 106%; in assay [3], 154%. Also, the figures for the fluorescence slope in assay [4] and in assay [6] were -0.482 (inactive) and 0.00455 (inactive), respectively. In [5], the NADPH fluorescence slope is 4.2e-05 (inactive).
In the case of `COc1ccc(-c2[nH]nc3c2C(c2ccccc2OC(=O)N2CCOCC2)C(C#N)=C(N)O3)cc1` (stereo not given), the cell count in assay [1] amounted to 663. Also, the inhibition was -15.1% (inactive) in assay [1], -15.6% (inactive) in assay [3], 25.8% (inactive) in [7] and 19% (inactive) in assay [8]. In addition, the inhibition of aggregation in assay [2] was -9.9% (inactive). For the same compound, the nuclei count in assay [2] and in [3] was 104% each time. In addition, the fluorescence slope in assay [4] was -0.574 (inactive); in assay [6] it was 0.00609 (inactive). The NADPH fluorescence slope in [5] was -3.5e-05 (inactive).
For the compound `COc1ccc2cc([C@H](C)C(=O)O)ccc2c1`, the cell count in [1] came to 649. Further, the inhibition in [1] is -0.4% (inactive); in assay [3], -51.6% (inactive); in assay [11] it was 5.42% (inactive); in assay [7], 13.2% (inactive); in [8] it was 30.5% (inactive). This compound came in with a nuclei count in assay [3] of 120%. Also, the z-score in assay [10] (measured here: cell density z-score) was -0.246; in assay [10] (measured here: nuclear c-Myc green intensity z-score), 0.258; in assay [10] (measured here: nuclear pErk red intensity z-score, stronger effect = higher value), 0.308. In [4], the fluorescence slope was -0.491 (inactive). The NADPH fluorescence slope in assay [5] was -6.7e-05 (inactive). Further, in assay [9], the slope is 0.00486 (inactive).
Regarding `C#CCN1C(=O)C(O)(CC(=O)c2cccc(OC)c2)c2ccccc21` (stereo not given), in [1], the cell count came to 429. The inhibition in [1] is 1.2% (inactive); in assay [3] it was -130% (inactive); in assay [7], 10.4% (inactive); in assay [8] it was 14.1% (inactive). For the same compound, the inhibition of aggregation in assay [2] was -0.5% (inactive). Moreover, the nuclei count in [2] amounted to 96.2%; in [3], 163%. The fluorescence slope is -0.337 (inactive) in [4] and 0.00596 (inactive) in assay [6]. In assay [5], the NADPH fluorescence slope was -6.5e-05 (inactive).
With `CCOC(=O)C1CCCN(Cc2nc(N)nc(Nc3ccccc3)n2)C1` (stereo not given), in assay [1], the cell count turned out to be 741. The inhibition in assay [1] is -4.7% (inactive); in assay [3], -49.1% (inactive); in assay [7] it was 22.1% (inactive); in assay [8], 16.8% (inactive). In addition, the inhibition of aggregation in assay [2] is -2.7% (inactive). Further, the nuclei count in assay [2] amounted to 104%; in assay [3] it was 106%. In addition, the figures for the fluorescence slope in [4] and in assay [6] were -0.57 (inactive) and 0.0052 (inactive), respectively. For the same compound, the NADPH fluorescence slope in [5] is -4.6e-05 (inactive).
